About 79,000 compounds went through this panel and 15% of them were active in at least one assay; those are over-represented in the sample as a whole. Cut-off read from the data, not from the text of the source: active = growth inhibition above about 70%; inactive = the rest.
Columns and labels:
[1] = NCI Yeast Anticancer Drug Screen. Data for the rad50 strain (AID 155);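 note: 0% = growth of vehicle-only cultures of the same strain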; conditions: S. cerevisiae rad50 strain growth inhibition; at 50.0 µM; hits give high values
Outline: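 Inhibition values express reduced yeast growth in compound-treated cultures relative to vehicle-treated controls.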

[2] = NCI Yeast Anticancer Drug Screen. Data for the mec2-1 strain (AID 157); conditions: S. cerevisiae mec2-1 strain, at 50.0 µM, hits give high values
Outline: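 Compounds were applied to mec2-1 yeast cells. Their growth was then compared with that of vehicle-treated cultures to give growth inhibition.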

[3] = NCI Yeast Anticancer Drug Screen. Data for the sgs1 mgt1 strain (AID 161);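 note: 0% = growth of cultures given vehicle only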; conditions: S. cerevisiae sgs1 mgt1 strain, at 50.0 µM, hits give high values
Outline: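 Compounds are added to genetically altered yeast, and growth is compared with cultures given vehicle alone to give percent inhibition.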

[4] = NCI Yeast Anticancer Drug Screen. Data for the cln2 rad14 strain (AID 165);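 note: 0% = growth equal to vehicle treated cultures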; conditions: S. cerevisiae cln2 rad14 strain, at 50.0 µM, hits give high values
Outline: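 Strain: cln2 rad14 yeast, altered in cell cycle control and DNA damage repair. Read-out: growth inhibition vs vehicle.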

[5] = NCI Yeast Anticancer Drug Screen. Data for the bub3 strain (AID 167); conditions: S. cerevisiae bub3 mutant strain, at 50.0 µM, hits give high values
Outline: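 Steps: expose the mutant yeast strain to compound; grow alongside vehicle-treated cultures; measure growth; express inhibition against the vehicle cultures.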

[6] = NCI Yeast Anticancer Drug Screen. Data for the mlh1 rad18 strain (AID 175); conditions: S. cerevisiae mlh1 rad18 strain growth inhibition; at 50.0 µM; hits give high values
Outline: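 A repair-deficient yeast strain is exposed to test compound, and growth is scored relative to vehicle-treated controls.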

Measured: growth inhibition

Nc1c(Cl)ncnc1NCCCCCCCCCCCCNc1ncnc(Cl)c1N
inactive: [1] -6.4% | [2] 1.75% | [3] 26.1% | [4] -8.95% | [5] -9.7% | [6] 1.85%

NC1C2C=CC(C2)C1C(=O)O (stereo unspecified)
inactive: [1] -0.65% | [2] -0.25% | [3] -50.4% | [4] 4% | [5] -26.6% | [6] -17.3%

Cc1cn(C2CC(N)C(C(=O)NCC(=O)O)O2)c(=O)[nH]c1=O (stereo unspecified)
inactive: [1] -19.9% | [2] -54.5% | [3] -0.6% | [4] 2.65% | [5] -40.1% | [6] -26.1%

N#CCc1ccc(/C(C#N)=C2/OC(=N)C(c3ccc(CC#N)cc3)C2=O)cc1 (stereo unspecified)
inactive: [1] -10.3% | [2] 2.65% | [3] -5.45% | [4] -21.6% | [5] -20.7% | [6] -16.4%

Cc1ccc2[nH]c(-c3ccccc3)cc2c1
inactive: [1] -1.85% | [2] -21.6% | [3] -10.6% | [4] -27.8% | [5] -8.15% | [6] -9.8%

CCCCCC(=O)NC(=O)Nc1ccccc1OC
inactive: [1] -13.6% | [2] -1.05% | [3] -4.35% | [4] -24.1% | [5] 0.65% | [6] -1.55%

COc1ccc2oc(C(=O)O)cc2c1
inactive: [1] -4.55% | [2] -3.65% | [3] -9.05% | [4] -25% | [5] -6.6% | [6] 0.6%

Cc1ccc2c(O)c3c(cc2c1O)C(=O)c1ccccc1C3=O
inactive: [1] 30.2% | [2] 0.75% | [3] 20.4% | [4] 21.3% | [5] -0.85% | [6] 31.2%

Cc1ccc2c(c1)sc(C)[n+]2CCO
inactive: [1] -19.9% | [2] -19.5% | [3] -38.8% | [4] -5.65% | [5] -9.65% | [6] -18.4%

Cn1c(C(F)(F)F)nc2nc(Cl)c(Cl)nc21
inactive: [1] 16.6% | [2] 0.05% | [3] 20.7% | [4] 21.2% | [5] -32% | [6] 46%

O=C(CN=C(CN(c1ccccc1)c1ccccc1)Oc1c(Cl)cc(Cl)cc1Cl)n1cnc2ccccc21
inactive: [1] 0.9% | [2] -9% | [3] 35.3% | [4] -63.4% | [5] -46.4% | [6] 10.4%

Cc1c(O)ccc2c1CCCC2
inactive: [1] 7.05% | [2] 5.75% | [3] -4.8% | [4] -34.2% | [5] 6.1% | [6] 4.65%

Nc1nc(-c2ccccc2)cc(-c2ccc(F)cc2)c1-c1ccc(Cl)cc1
inactive: [1] 16.9% | [2] -9.2% | [3] 20.4% | [4] 24.6% | [5] -0.95% | [6] -73.5%

CCCCC(Sc1cc(Cl)c(C)cc1S(=O)(=O)Nc1n[nH]c(N)n1)C(=O)OC (stereo unspecified)
inactive: [1] -4.85% | [2] -12.3% | [3] 50% | [4] 7% | [5] -18.8% | [6] 5.75%

COc1ccc(N2C(=O)C3CC(c4ccc(Br)cc4)c4c([nH]c5ccccc45)C3C2=O)cc1 (stereo unspecified)
inactive: [1] 1.7% | [2] -14.4% | [3] 5.55% | [4] -51.8% | [5] 2.9% | [6] -4.95%

CSc1cc2c(cc1[N+](=O)[O-])C(=O)c1ccccc1-2
inactive: [1] -1.85% | [2] 5.75% | [3] 0.8% | [4] 0.6% | [5] 4.05% | [6] 5.6%

C[C@@H](O)c1nc(C(N)=O)cs1
inactive: [1] 6.15% | [2] 14.2% | [3] 15.3% | [4] -3.55% | [5] 1.35% | [6] 10.1%

C=C1CC(OC(C)=O)/C=C(/C)CCC(C(C)(C)O)CC1O (stereo unspecified)
inactive: [1] 6.7% | [2] -32% | [3] -11.2% | [4] 7.65% | [5] -8% | [6] -20.9%

O=C(CN1CCCCC1)c1ccc(CCc2ccc(C(=O)CN3CCCCC3)cc2)cc1
inactive: [1] 35% | [2] 11.3% | [3] 33.9% | [4] -61.1% | [5] 6.5% | [6] 32.2%

CCCCC(CC)COC(=O)Cc1ccccc1 (stereo unspecified)
inactive: [1] 17.3% | [2] 17.1% | [3] 15.8% | [4] -5.85% | [5] 40.1% | [6] 34.7%

c1cnn(C23C4C5C6C4C2C6C53)c1 (stereo unspecified)
inactive: [1] -24.4% | [2] -26.6% | [3] -18.7% | [4] -20.5% | [5] -32.5% | [6] -38.6%

O=c1[nH]c2c(Cl)c(Cl)cc(Cl)c2o1
inactive: [1] 51.1% | [2] 6.4% | [3] 23.9% | [4] 48.2% | [5] 13.6% | [6] 43.6%

CCC(C)N1C(=O)c2ccccc2C1=O (stereo unspecified)
inactive: [1] 33% | [2] -13.6% | [3] 17.1% | [4] -13.6% | [5] 11.3% | [6] 27.1%

C/C(Cc1ccccc1)=N\NC(N)=S
inactive: [1] 13.3% | [2] 1.15% | [3] 27.6% | [4] -12.7% | [5] 8.5% | [6] 29.5%

CC12CCC(C1)C(C)(C)/C2=N\O (stereo unspecified)
inactive: [1] -16.2% | [2] -13.8% | [3] 2.55% | [4] 4.85% | [5] 0.05% | [6] 2.65%

COc1cc(C(CC#N)CC#N)cc(OC)c1OC
inactive: [1] -3.4% | [2] -15.8% | [3] 25.8% | [4] 6.45% | [5] 8.95% | [6] 8%

CCN(CC)CCNC1=CC(=S)NC(C)(C)C1
inactive: [1] -13.7% | [2] 10.6% | [3] -2.6% | [4] -4.2% | [5] -1.9% | [6] -6.05%

O=C(O)c1cccc(C#Cc2ccccc2)c1
inactive: [1] 16.7% | [2] 5.25% | [3] 12.5% | [4] -15.4% | [5] 4.55% | [6] 25.1%

O=C1CCC(C2(O)c3ccccc3-c3ccccc32)C(=O)N1 (stereo unspecified)
inactive: [1] -20.7% | [2] -16.1% | [3] -22.3% | [4] 22.4% | [5] 4.65% | [6] 1.4%

COc1ccc(C2=CSc3ccccc3N2)cc1
inactive: [1] 11.2% | [2] 15.8% | [3] 42.3% | [4] 6.1% | [5] 36.3% | [6] 11.4%

c1ccc([P+](Cc2ccc(C[P+](c3ccccc3)(c3ccccc3)c3ccccc3)cc2)(c2ccccc2)c2ccccc2)cc1
inactive: [1] 48.2% | [2] 35.6% | [3] 29.4% | [4] 40.5% | [5] 47.9% | [6] 37.5%

CCOC(=O)c1cc(-c2ccccc2)c(-c2ccccc2)c(-c2ccccc2)c1-c1ccccc1
inactive: [1] 28.4% | [2] 9.15% | [3] 19.6% | [4] 18.3% | [5] 2.75% | [6] 14.6%

CCCCCN(CCCCC)CC(O)c1ccc2cc3c(nc2c1)CCCC3 (stereo unspecified)
inactive: [1] 6.2% | [2] 10.2% | [3] 26.9% | [4] 5.25% | [5] -7.2% | [6] 1.5%

COC(=O)/C(=C/Cl)NC(C)=O
inactive: [1] 3.2% | [2] -7.55% | [3] -4.8% | [4] -9.9% | [5] 8.7% | [6] 5.8%

CCCCCCCCCCCCCC/C(C(=O)OC)=C(/O)C(=O)OCC
inactive: [1] -40.4% | [2] -30.4% | [3] -27.6% | [4] -17.2% | [5] -57.8% | [6] -19.9%

CCOC(=O)C1CC2(CCC(=O)O2)C(=O)O1 (stereo unspecified)
inactive: [1] -5.15% | [2] -5.95% | [3] -20.6% | [4] 3.05% | [5] -5.75% | [6] -6.85%

O=CNC1(CO)CCCCC1
inactive: [1] -2.4% | [2] -3.4% | [3] -7.05% | [4] -38.8% | [5] -18.1% | [6] 7.9%

CC(=O)[CH-]C(=O)c1ccccc1.CC(=O)[CH-]C(=O)c1ccccc1.CC12CC3(C)CC(C)(C1)CC([O-])(C2)C3.CC[O-].[Ti+4]
inactive: [1] 15.1% | [2] 21.8% | [3] 28.6% | [4] 23.8% | [5] 8.55% | [6] 18%

CCOc1cc(C)c2cccc(C)c2n1
inactive: [1] 17.1% | [2] -0.35% | [3] -13.6% | [4] 6.25% | [5] 2% | [6] 13.8%

CN(C)CCNC(=O)c1cccc2ccc(-c3ccncc3)nc12
inactive: [1] 6.15% | [2] 11% | [3] -20.7% | [4] -3.3% | [5] -19.9% | [6] -27.8%

O[C@@H]1C=C(c2ccccc2)[C@H](c2ccccc2)C1
inactive: [1] -3% | [2] 9.6% | [3] 9.65% | [4] -7.9% | [5] -19.8% | [6] -1.15%
